# The supplement of paper PMC4466140
# B1: unnamed (peptide)
# chain: QNTPPLPPKPKSPHL
# B2: unnamed (peptide)
# chain: QQNRPLPQLPNRNNR
# B3: unnamed (peptide)
# chain: LYKRKPILLPDPKPL
# Tests used:
# Assay in all cases: SPOT peptide array binding signal intensity (averaged, normalized) (arbitrary units (background-subtracted, floor 0; scale differs between SH3 domains)); higher = stronger binding of the SH3 domain to the peptide
# AgAbp1 = molecular target: AgAbp1
# Protocol: (§1)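 GST-tagged SH3 domains from S. cerevisiae (Sc), A. gossypii (Ag), C. albicans (Ca) and S. pombe (Sp) were incubated at 10 ug/ml overnight at 4 C on cellulose SPOT membranes carrying 292 synthetic 15-mer peptides mined from the S. cerevisiae proteome (cysteines replaced by serines). Binding was detected with anti-GST antibody, HRP secondary and chemiluminescence, quantified with Genespotter, and reported as normalized spot intensities averaged over biological replicates.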
# AgBbc1 = molecular target: AgBbc1
# Protocol: as §1
# AgBem1-D1 = molecular target: AgBem1-D1
# Protocol: as §1
# AgBzz1-D1 = molecular target: AgBzz1-D1
# Protocol: as §1
# AgBzz1-D2 = molecular target: AgBzz1-D2
# Protocol: as §1
# AgCyk3 = molecular target: AgCyk3
# Protocol: as §1
# AgFus1 = molecular target: AgFus1
# Protocol: as §1
# AgHof1 = molecular target: AgHof1
# Protocol: as §1
# AgHse1 = molecular target: AgHse1
# Protocol: as §1
# AgLsb1 = molecular target: AgLsb1
# Protocol: as §1
# AgLsb4 = molecular target: AgLsb4
# Protocol: as §1
# AgMyo5 = molecular target: AgMyo5
# Protocol: as §1
# AgNbp2 = molecular target: AgNbp2
# Protocol: as §1
# AgRvs167 = molecular target: AgRvs167
# Protocol: as §1
# AgSho1 = molecular target: AgSho1
# Protocol: as §1
# AgSla1-D1-D2 = molecular target: AgSla1-D1-D2
# Protocol: as §1
# AgSla1-D3 = molecular target: AgSla1-D3
# Protocol: as §1
# CaAbp1-D1 = molecular target: CaAbp1-D1
# Protocol: as §1
# CaAbp1-D2 = molecular target: CaAbp1-D2
# Protocol: as §1
# CaBbc1 = molecular target: CaBbc1
# Protocol: as §1
# CaBem1-D1 = molecular target: CaBem1-D1
# Protocol: as §1
# CaBzz1-D1 = molecular target: CaBzz1-D1
# Protocol: as §1
# CaBzz1-D2 = molecular target: CaBzz1-D2
# Protocol: as §1
# CaCyk3 = molecular target: CaCyk3
# Protocol: as §1
# CaFus1 = molecular target: CaFus1
# Protocol: as §1
# CaHof1 = molecular target: CaHof1
# Protocol: as §1
# CaHse1 = molecular target: CaHse1
# Protocol: as §1
# CaLsb1 = molecular target: CaLsb1
# Protocol: as §1
# CaLsb4 = molecular target: CaLsb4
# Protocol: as §1
# CaMyo5 = molecular target: CaMyo5
# Protocol: as §1
# CaNbp2 = molecular target: CaNbp2
# Protocol: as §1
# CaRvs167 = molecular target: CaRvs167
# Protocol: as §1
# CaRvs167-3 = molecular target: CaRvs167-3
# Protocol: as §1
# CaSho1 = molecular target: CaSho1
# Protocol: as §1
# CaSla1-D1-D2 = molecular target: CaSla1-D1-D2
# Protocol: as §1
# CaSla1-D3 = molecular target: CaSla1-D3
# Protocol: as §1
# ScAbp1 = molecular target: ScAbp1
# Protocol: as §1
# ScBbc1 = molecular target: ScBbc1
# Protocol: as §1
# ScBem1-D1 = molecular target: ScBem1-D1
# Protocol: as §1
# ScBzz1-D1 = molecular target: ScBzz1-D1
# Protocol: as §1
# ScBzz1-D2 = molecular target: ScBzz1-D2
# Protocol: as §1
# ScCyk3 = molecular target: ScCyk3
# Protocol: as §1
# ScFus1 = molecular target: ScFus1
# Protocol: as §1
# ScHof1 = molecular target: ScHof1
# Protocol: as §1
# ScHse1 = molecular target: ScHse1
# Protocol: as §1
# ScLsb1 = molecular target: ScLsb1
# Protocol: as §1
# ScLsb2 = molecular target: ScLsb2
# Protocol: as §1
# ScLsb3 = molecular target: ScLsb3
# Protocol: as §1
# ScLsb4 = molecular target: ScLsb4
# Protocol: as §1
# ScMyo3 = molecular target: ScMyo3
# Protocol: as §1
# ScMyo5 = molecular target: ScMyo5
# Protocol: as §1
# ScNbp2 = molecular target: ScNbp2
# Protocol: as §1
# ScPex13 = molecular target: ScPex13
# Protocol: as §1
# ScRvs167 = molecular target: ScRvs167
# Protocol: as §1
# ScSho1 = molecular target: ScSho1
# Protocol: as §1
# ScSla1-D1-D2 = molecular target: ScSla1-D1-D2
# Protocol: as §1
# ScSla1-D3 = molecular target: ScSla1-D3
# Protocol: as §1
# SpAbp1-D1 = molecular target: SpAbp1-D1
# Protocol: as §1
# SpBbc1 = molecular target: SpBbc1
# Protocol: as §1
# SpBzz1-D1 = molecular target: SpBzz1-D1
# Protocol: as §1
# SpBzz1-D2 = molecular target: SpBzz1-D2
# Protocol: as §1
# SpCyk3 = molecular target: SpCyk3
# Protocol: as §1
# SpHof1 = molecular target: SpHof1
# Protocol: as §1
# SpHof1-2 = molecular target: SpHof1-2
# Protocol: as §1
# SpHof1-3 = molecular target: SpHof1-3
# Protocol: as §1
# SpHse1 = molecular target: SpHse1
# Protocol: as §1
# SpLsb1 = molecular target: SpLsb1
# Protocol: as §1
# SpLsb4 = molecular target: SpLsb4
# Protocol: as §1
# SpMyo1 = molecular target: SpMyo1
# Protocol: as §1
# SpNbp2 = molecular target: SpNbp2
# Protocol: as §1
# SpPex13 = molecular target: SpPex13
# Protocol: as §1
# SpRvs167 = molecular target: SpRvs167
# Protocol: as §1
# SpSla1-D1-D2 = molecular target: SpSla1-D1-D2
# Protocol: as §1
# SpSla1-D3 = molecular target: SpSla1-D3
# Protocol: as §1
binder,measurement,setting,value
B1,SPOT peptide array binding signal intensity,AgAbp1,29
same,SPOT peptide array binding signal intensity,AgBbc1,4.75
same,SPOT peptide array binding signal intensity,AgBem1-D1,≤ 0
same,SPOT peptide array binding signal intensity,AgBzz1-D1,30
same,SPOT peptide array binding signal intensity,AgBzz1-D2,38
same,SPOT peptide array binding signal intensity,AgCyk3,≤ 0
same,SPOT peptide array binding signal intensity,AgFus1,17.5
same,SPOT peptide array binding signal intensity,AgHof1,777
same,SPOT peptide array binding signal intensity,AgHse1,39.5
same,SPOT peptide array binding signal intensity,AgLsb1,1
same,SPOT peptide array binding signal intensity,AgLsb4,60.5
same,SPOT peptide array binding signal intensity,AgMyo5,≤ 0
same,SPOT peptide array binding signal intensity,AgNbp2,6.5
same,SPOT peptide array binding signal intensity,AgRvs167,1
same,SPOT peptide array binding signal intensity,AgSho1,54
same,SPOT peptide array binding signal intensity,AgSla1-D1-D2,2
same,SPOT peptide array binding signal intensity,AgSla1-D3,1.5
same,SPOT peptide array binding signal intensity,CaAbp1-D1,55
same,SPOT peptide array binding signal intensity,CaAbp1-D2,226
same,SPOT peptide array binding signal intensity,CaBbc1,41.5
same,SPOT peptide array binding signal intensity,CaBem1-D1,≤ 0
same,SPOT peptide array binding signal intensity,CaBzz1-D1,46.5
same,SPOT peptide array binding signal intensity,CaBzz1-D2,48.2
same,SPOT peptide array binding signal intensity,CaCyk3,1
same,SPOT peptide array binding signal intensity,CaFus1,≤ 0
same,SPOT peptide array binding signal intensity,CaHof1,3
same,SPOT peptide array binding signal intensity,CaHse1,1110
same,SPOT peptide array binding signal intensity,CaLsb1,0.5
same,SPOT peptide array binding signal intensity,CaLsb4,521
same,SPOT peptide array binding signal intensity,CaMyo5,4
B2,SPOT peptide array binding signal intensity,AgAbp1,30
same,SPOT peptide array binding signal intensity,AgBbc1,585
same,SPOT peptide array binding signal intensity,AgBem1-D1,98.5
same,SPOT peptide array binding signal intensity,AgBzz1-D1,73
same,SPOT peptide array binding signal intensity,AgBzz1-D2,80
same,SPOT peptide array binding signal intensity,AgCyk3,102
same,SPOT peptide array binding signal intensity,AgFus1,17
same,SPOT peptide array binding signal intensity,AgHof1,938
same,SPOT peptide array binding signal intensity,AgHse1,29
same,SPOT peptide array binding signal intensity,AgLsb1,148
same,SPOT peptide array binding signal intensity,AgLsb4,1970
same,SPOT peptide array binding signal intensity,AgMyo5,≤ 0
same,SPOT peptide array binding signal intensity,AgNbp2,0.5
same,SPOT peptide array binding signal intensity,AgRvs167,797
same,SPOT peptide array binding signal intensity,AgSho1,2750
same,SPOT peptide array binding signal intensity,AgSla1-D1-D2,1
same,SPOT peptide array binding signal intensity,AgSla1-D3,≤ 0
same,SPOT peptide array binding signal intensity,CaAbp1-D1,32
same,SPOT peptide array binding signal intensity,CaAbp1-D2,6
same,SPOT peptide array binding signal intensity,CaBbc1,1000
same,SPOT peptide array binding signal intensity,CaBem1-D1,26.5
same,SPOT peptide array binding signal intensity,CaBzz1-D1,132
same,SPOT peptide array binding signal intensity,CaBzz1-D2,90.5
same,SPOT peptide array binding signal intensity,CaCyk3,35
same,SPOT peptide array binding signal intensity,CaFus1,74
same,SPOT peptide array binding signal intensity,CaHof1,17
same,SPOT peptide array binding signal intensity,CaHse1,49.2
same,SPOT peptide array binding signal intensity,CaLsb1,1.5
same,SPOT peptide array binding signal intensity,CaLsb4,4700
same,SPOT peptide array binding signal intensity,CaMyo5,4
same,SPOT peptide array binding signal intensity,CaNbp2,100
same,SPOT peptide array binding signal intensity,CaRvs167,1040
same,SPOT peptide array binding signal intensity,CaRvs167-3,1.75
same,SPOT peptide array binding signal intensity,CaSho1,658
same,SPOT peptide array binding signal intensity,CaSla1-D1-D2,738
same,SPOT peptide array binding signal intensity,CaSla1-D3,3.25
same,SPOT peptide array binding signal intensity,ScAbp1,62
same,SPOT peptide array binding signal intensity,ScBbc1,65
same,SPOT peptide array binding signal intensity,ScBem1-D1,9
same,SPOT peptide array binding signal intensity,ScBzz1-D1,25
same,SPOT peptide array binding signal intensity,ScBzz1-D2,21
same,SPOT peptide array binding signal intensity,ScCyk3,4
same,SPOT peptide array binding signal intensity,ScFus1,22
same,SPOT peptide array binding signal intensity,ScHof1,70.2
same,SPOT peptide array binding signal intensity,ScHse1,≤ 0
same,SPOT peptide array binding signal intensity,ScLsb1,95
same,SPOT peptide array binding signal intensity,ScLsb2,36.5
same,SPOT peptide array binding signal intensity,ScLsb3,6550
same,SPOT peptide array binding signal intensity,ScLsb4,1180
same,SPOT peptide array binding signal intensity,ScMyo3,≤ 0
same,SPOT peptide array binding signal intensity,ScMyo5,≤ 0
same,SPOT peptide array binding signal intensity,ScNbp2,23
same,SPOT peptide array binding signal intensity,ScPex13,1010
same,SPOT peptide array binding signal intensity,ScRvs167,1370
same,SPOT peptide array binding signal intensity,ScSho1,6410
same,SPOT peptide array binding signal intensity,ScSla1-D1-D2,383
same,SPOT peptide array binding signal intensity,ScSla1-D3,2
same,SPOT peptide array binding signal intensity,SpAbp1-D1,17
same,SPOT peptide array binding signal intensity,SpBbc1,28
same,SPOT peptide array binding signal intensity,SpBzz1-D1,450
same,SPOT peptide array binding signal intensity,SpBzz1-D2,1.5
same,SPOT peptide array binding signal intensity,SpCyk3,123
same,SPOT peptide array binding signal intensity,SpHof1,1520
same,SPOT peptide array binding signal intensity,SpHof1-2,1990
same,SPOT peptide array binding signal intensity,SpHof1-3,1170
same,SPOT peptide array binding signal intensity,SpHse1,14
same,SPOT peptide array binding signal intensity,SpLsb1,82.8
same,SPOT peptide array binding signal intensity,SpLsb4,6900
same,SPOT peptide array binding signal intensity,SpMyo1,45.8
same,SPOT peptide array binding signal intensity,SpNbp2,20
same,SPOT peptide array binding signal intensity,SpPex13,3.5
same,SPOT peptide array binding signal intensity,SpRvs167,2080
same,SPOT peptide array binding signal intensity,SpSla1-D1-D2,333
same,SPOT peptide array binding signal intensity,SpSla1-D3,7
B3,SPOT peptide array binding signal intensity,SpBzz1-D2,0.5
same,SPOT peptide array binding signal intensity,SpCyk3,≤ 0
same,SPOT peptide array binding signal intensity,SpHof1,6.25
same,SPOT peptide array binding signal intensity,SpHof1-2,7.5
same,SPOT peptide array binding signal intensity,SpHof1-3,83
same,SPOT peptide array binding signal intensity,SpHse1,4
same,SPOT peptide array binding signal intensity,SpLsb1,19.8
same,SPOT peptide array binding signal intensity,SpLsb4,≤ 0
same,SPOT peptide array binding signal intensity,SpMyo1,≤ 0
same,SPOT peptide array binding signal intensity,SpNbp2,5.5
same,SPOT peptide array binding signal intensity,SpPex13,≤ 0
same,SPOT peptide array binding signal intensity,SpRvs167,12.3
same,SPOT peptide array binding signal intensity,SpSla1-D1-D2,≤ 0
same,SPOT peptide array binding signal intensity,SpSla1-D3,≤ 0
